# Compound activity: PubChem BioAssay, several laboratories
# This is a sample that favours compounds with a hit; in the whole collection about 5.4% have one here.
# PHOSPHO1 inh: inhibitors of human PHOSPHO1 phosphatase | Q8TCT1 | recombinant PHOSPHO1, absorbance phosphatase assay | inhibition, % at 13.3 µM | 1.1% of 290,000 active; in the data active = inhibition above about 60%
# Target sequence (Q8TCT1 whole entry, looked up): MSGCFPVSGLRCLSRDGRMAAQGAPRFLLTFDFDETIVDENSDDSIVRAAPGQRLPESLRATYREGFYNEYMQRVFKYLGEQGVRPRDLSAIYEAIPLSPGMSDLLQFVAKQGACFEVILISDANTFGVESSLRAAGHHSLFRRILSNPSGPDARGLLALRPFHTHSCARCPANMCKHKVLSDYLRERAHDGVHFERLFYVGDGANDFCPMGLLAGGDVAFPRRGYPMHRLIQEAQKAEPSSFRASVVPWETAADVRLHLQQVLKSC
# A3A deaminase: inhibitors of human APOBEC3A DNA deaminase | P31941 | recombinant A3A, FAM/TAMRA ssDNA deamination fluorescence | inhibition, % at 20 µM | 0.41% of 330,000 active | AID 493011;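 active = at least 40% inhibition at 20 µM here, with at most 30% in a related deaminase screen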;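 also: plate controls were A3A with DMSO for no effect and wells lacking A3A enzyme for full effect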
# aDG glyco up: alpha-DG glycosylation activation; Pro5-aDG cells, alpha-DG glycosylation AlphaScreen (IIH6); 0% Pro5, 100% B10-LARGE cell signal; 0.22% of 360,000 active; activation, % at 10 µM;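 active = activation of at least 8% versus controls, or a plate z-score of at least 8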;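 also: Pro5 are CHO cells carrying HIG-tagged alpha-DG that lacks glycosylation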
# ALR H2O2 inh: human ALR oxidase inhibition via reduced H2O2; P55789; purified ALR, DTT oxidation, H2O2 HRP-luminol luminescence; inhibition, % (concentration not given with the values); 3.8% of 290,000 active; AID 485317;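 active = mean replicate inhibition above about 79%, with every replicate also reaching it, limit read from the data; inconclusive = only one of the two criteria met; inactive = mean below limit and not every replicate reaching it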
# Target sequence (P55789 whole entry, looked up): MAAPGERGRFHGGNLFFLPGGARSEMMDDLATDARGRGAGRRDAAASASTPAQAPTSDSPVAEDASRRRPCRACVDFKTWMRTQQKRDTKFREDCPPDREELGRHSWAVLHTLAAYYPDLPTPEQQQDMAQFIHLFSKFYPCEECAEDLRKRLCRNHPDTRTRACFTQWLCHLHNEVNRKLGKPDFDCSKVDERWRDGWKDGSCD
# A3G deaminase: APOBEC3G (human) deaminase inhibition | Q9HC16 | recombinant A3G, ssDNA deamination FAM/TAMRA fluorescence | inhibition, % at 20 µM | 0.28% of 330,000 active;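 active = inhibition of at least 40% at 20 µM, with no more than 30% in the related APOBEC3A deaminase screen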;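 also: plate controls were DMSO wells with A3G for no effect and wells lacking A3G enzyme for full effect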
# rCAG binder: r(CAG) repeat RNA binding; 1.3% of 370,000 active; TO-PRO-1 dye displacement fluorescence; inhibition, % at 3 µM;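 active = inhibition above the plate cutoff, the mean of all test compounds on that plate plus 3 SD, cut at about 35% in these data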;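 also: 0% = DMSO alone and 100% = 100 µM mitoxantrone as full dye displacement; higher means more dye released from RNA so lower well fluorescence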
# * marks the source's active call; other numbers are inactive results; ? = inconclusive; / = not tested or not shown.
SMILES,PHOSPHO1 inh,A3A deaminase,aDG glyco up,ALR H2O2 inh,A3G deaminase,rCAG binder
O=C(CSc1nc2ccccc2o1)c1ccccc1,-32.2,-2.9,1.2,/,-7.7,0.7
COc1ccc(NC(=S)NNC(=S)Nc2cccc(C(F)(F)F)c2)cc1,40.9,-3.8,0.6,13.7,0.2,17.1
COc1cc(/C=N/NC(=S)NC2CC3CCC2C3)ccc1O (centres undefined),20.3,-4.6,0.4,98.7*,-6.5,2.0
O=[N+]([O-])c1ccc(S(=O)Cc2ccccc2)c([N+](=O)[O-])c1 (centres undefined),/,/,-0.4,/,/,4.4
Cc1ccnc(NC(=O)Cc2ccc([N+](=O)[O-])cc2)c1,19.2,-1.9,-0.5,-0.2,-4.3,2.3
CC1Sc2ccc(C(=O)Nc3ccc(S(=O)(=O)N(C)C)cc3)cc2NC1=O (centres undefined),/,35.6,-0.5,98.2*,0.4,7.6
O=c1cc(-c2ccccc2)nc2n1Cc1ccccc1-2,-7.1,2.0,0.1,0.4,-4.3,-1.1
COc1cc(/C=N\NC(=O)c2ccc(Cn3nc([N+](=O)[O-])c(Cl)c3C)o2)ccc1O,0.2,-6.1,-0.3,95.3*,-10.1,6.8
O=[N+]([O-])/C(C(Cl)=C(Cl)Cl)=C(\Nc1ccc(F)cc1)n1cncn1,93.2*,-3.7,/,96.1*,33.9,/
COc1ccc(/C=N/Nc2cc(C)nc3c(C)cccc23)cc1,45.3,7.4,-0.4,4.5,-0.5,19.5
Cc1c(Cl)cccc1NS(=O)(=O)c1ccc2c(c1)C1C=CCC1C(c1ccc(C(=O)O)cc1)N2 (centres undefined),-11.8,28.2,-0.2,98.0*,18.7,/
COc1ccc(NC(=O)CSc2nc3[nH]c(=O)[nH]c(=O)c3s2)cc1OC,26.9,-2.5,-0.1,98.8*,-4.4,5.9
CC(OC(=O)C1=Cc2ccccc2OC1)C(=O)NC1CCCC1 (centres undefined),5.7,-3.4,0.7,1.0,-2.6,1.6
NC(=O)c1ccsc1NC(=O)CSc1n[nH]c(N)n1,/,-3.9,-0.3,24.3,-6.8,4.8
Cc1ccc(C)c(NS(=O)(=O)c2ccc(-c3ccc(=O)[nH]n3)o2)c1,64.9*,-1.3,0.1,2.1,-2.4,4.8
CC(C)Nc1ccc(Nc2ccnc3cc4ccccc4cc23)cc1,-2.1,7.4,-0.7,99.2*,3.7,23.0
N#Cc1nc(-c2cccc3ccccc23)oc1NCCN1CCOCC1,15.2,-1.7,0.0,69.6,-8.1,/
Cc1cccc(N2CCN(c3ccc(NC(=O)/C=C(/C(=O)O)c4ccccc4)cc3)CC2)c1,26.7,-2.7,-0.3,95.8*,-1.7,7.7
C/C(=N\Nc1ncc(Br)cn1)c1cccc([N+](=O)[O-])c1,13.8,0.3,-0.2,-4.5,4.9,-5.7
CSCCCNC(=O)CN1C(=O)C2CCCCN2C(=O)c2ccccc21 (centres undefined),/,/,/,/,/,4.0
CCCN1CCC(NC(=O)Nc2cc(Cl)ccc2OC)CC1,42.1,-1.6,0.0,/,-10.7,-3.5
O=C1CC(O)(C(F)F)Oc2ccc3ccccc3c21 (centres undefined),67.4*,0.8,-0.1,-1.1,-0.6,-1.0
Cc1[nH]nc2c1-c1nc3ccccc3nc1C(C)(C)C2,3.9,1.1,0.0,98.6*,3.0,0.7
CCn1c(=O)cc(SCC(=O)NCc2ccccn2)c2ccccc21,30.6,0.5,0.0,97.9*,-7.0,3.7
CCSc1ccc2nnc(-c3cccc(F)c3)n2n1,93.8*,23.1,0.1,-8.0,3.6,1.8
SMILES,PHOSPHO1 inh,A3A deaminase,aDG glyco up,ALR H2O2 inh,A3G deaminase,rCAG binder
CCN(CC)S(=O)(=O)c1ccc(C(=O)Nc2ccc(Cc3ccncc3)cc2)cc1,5.8,1.8,4.4,/,-2.6,-2.4
COc1ccc(N2CCN(CCNC(=O)CCC(=O)NNc3nc4ccccc4c4nc(C)nn34)CC2)cc1,36.8,-4.5,0.3,95.8*,-7.7,/
COc1ccc(C(=O)N2CCN=C2SCc2cccnc2)cc1OC,-5.3,0.4,0.0,100.3*,-4.1,-1.1
S=c1nc[nH]c2c1[nH]c1ccc(Cl)cc12,-123.6,-5.8,0.2,-5.1,20.9,4.5
Cc1cc(C(=O)OCC(=O)Nc2c(F)cccc2F)c(C)n1-c1ccccc1,64.3*,5.1,1.3,-1.8,-2.4,-8.0
CCOC(=O)Cn1c(=S)[nH]c2c(oc3ccc(Cl)cc32)c1=O,93.0*,-3.9,0.9,95.8*,-5.7,3.5
Cc1ccc(-c2nc3ccccn3c2Nc2ccccc2)o1,-5.2,-3.9,0.5,98.9*,-6.1,-0.6
COc1ccc(NC(=O)C(Sc2ccccc2)c2ccccc2)c(OC)c1 (centres undefined),-13.9,2.3,-0.1,-9.3,-0.3,-3.6
Cc1oc(-c2ccc(Cl)cc2)nc1CS(=O)CC(=O)NCCCN1CCN(Cc2ccccc2)CC1 (centres undefined),24.0,-3.6,3.8,?,0.7,-7.0
COc1ccc(-n2ncc3c2CC(C)(C)CC3NC(=O)CCn2cncn2)cc1 (centres undefined),89.8*,6.9,0.3,-3.3,-3.2,-8.4
CC1CCc2nc(/C(C#N)=C/c3cccnc3)sc2C1 (centres undefined),20.1,-0.5,0.5,97.0*,-1.9,-1.1
COC(=O)[C@@]12CCCCC=C1N(CCc1ccc(Cl)cc1)C(=O)[C@H]2CC(=O)NCCc1ccccc1OC,/,/,/,/,/,6.6
Cc1ccccc1Cn1cc(CN2[C@H](CC(C)C)COc3cc(Br)ccc3S2(=O)=O)nn1,/,/,/,/,/,3.2
CC(c1n[nH]c(=S)n1-c1ccc(F)cc1)N1CCCCC1 (centres undefined),27.8,0.1,-0.4,90.7*,-10.4,-1.1
O=[N+]([O-])c1ccc(Nc2ccc(Cl)cc2)nc1,53.2,-2.3,0.4,-15.7,-9.0,3.8
Cc1nnc(NC(=O)CSc2ncc(-c3ccccc3)[nH]2)s1,10.0,0.4,0.2,62.5,-7.7,4.9
CCOC(=O)[C@@]12CCC3=C1N(CCC3)C(=O)[C@H](CC(=O)NCc1ccc(C)o1)C2,/,/,/,/,/,-0.4
C=CCNCc1ccc(OC)cc1OC,/,/,/,/,/,2.0
CCOc1ccc(/C=N/Nc2nc(=O)[nH]nc2C)cc1OC,-33.9,-2.2,-0.1,-0.3,-4.5,-3.8
COC(=O)Cc1ccc(O)c(N)c1,20.6,-4.8,0.2,95.4*,-5.8,0.3
O=C(NCc1cccs1)c1nc2c(nnn2Cc2ccccc2Cl)c(=O)[nH]1,-3.2,/,-0.2,94.8*,/,27.4
